Results published in PubChem BioAssay AID1347055 (National Center for Advancing Translational Sciences (NCATS), 2019).
Hit rate of the full screen: of about 54,000 compounds, about 120 (0.22%) were called active. Not shown: some 8% with an inconclusive outcome. The call rests on the fitted dose curve; in most records, active means well fitted inhibition curve with a large enough effect; inconclusive means small, poorly fitted or top-dose-only effect, or effect the other way; inactive means flat fitted curve, though single readings scatter. The list comes from a sample in which actives are over-represented; it also holds similar structures and randomly drawn compounds.

target: Fumarate hydratase, mitochondrial (Homo sapiens) (UniProt P07954); experiment: Identification of activators of human fumarate hydratase by quantitative high-throughput screening; conditions: FH coupled MDH/diaphorase resazurin fluorescence, 15 min; series mostly up to 79.9 µM; activity change, negative = inhibition: at the top concentration; further: the screen sought activators but most active calls are inhibition curves; nearly all actives have a fitted effect of over 45% in size
Sequence (P07954 whole entry, looked up): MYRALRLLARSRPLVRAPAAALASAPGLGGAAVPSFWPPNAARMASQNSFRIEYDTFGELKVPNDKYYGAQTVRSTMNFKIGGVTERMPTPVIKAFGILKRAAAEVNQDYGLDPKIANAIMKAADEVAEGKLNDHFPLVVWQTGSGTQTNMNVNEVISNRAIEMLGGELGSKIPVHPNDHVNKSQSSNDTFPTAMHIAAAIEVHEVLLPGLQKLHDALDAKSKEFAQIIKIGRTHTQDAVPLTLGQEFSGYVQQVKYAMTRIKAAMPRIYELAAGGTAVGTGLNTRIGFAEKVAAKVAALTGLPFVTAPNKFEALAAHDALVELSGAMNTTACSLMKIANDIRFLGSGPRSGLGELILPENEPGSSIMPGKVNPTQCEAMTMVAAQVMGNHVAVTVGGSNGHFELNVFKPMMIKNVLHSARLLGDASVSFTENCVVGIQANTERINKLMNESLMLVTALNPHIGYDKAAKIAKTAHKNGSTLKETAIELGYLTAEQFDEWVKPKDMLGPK
Text: Fumarate hydratase (FH) is a metabolic enzyme that is part of the Krebs-cycle, and reversibly catalyzes the hydration of fumarate to malate. Mutations of the FH gene have been associated with fumarate hydratase deficiency (FHD), hereditary leiomyomatosis, renal cell cancer (HLRCC), and other diseases. Currently there are no high-quality small molecule probes for studying human fumarate hydratase. To address this, we developed a quantitative high throughput screening (qHTS) FH assay and screened a total of 57,037 compounds in dose-response. While no inhibitors of FH were confirmed, a series of phenyl-pyrrolo-pyrimidine-diones (12 compounds) were identified as activators of human fumarate hydratase. […] The binding of two compounds from the series to human fumarate hydratase was confirmed by microscale thermophoresis. The low hit rate in this screening campaign confirmed that FH is a "tough target" to modulate, and the small molecule activators of human fumarate hydratase reported here may serve as a starting point for further optimization and development into cellular probes of human FH and potential drug candidates.
For primary high-throughput screen, 3 ul of FH solution (containing 13.33nM human fumarate hydratase, 13.33IU/ml malic dehydrogenase, 0.2mM NAD, 0.067mg/ml diaphorase and 0.067mM resazurin in the assay buffer (50 mM Tris pH 8.0, 5 mM MgCl2, 0.01% Brij 3) was dispensed into each well in a black solid bottom 1536-well assay plate (Greiner Bio-One) using a BioRAPTR FRD dispenser (Beckman Coulter, Brea, CA). A 1536-well pintool dispenser outfitted with 20 nl pins (Wako Automation, San Diego, CA) was used to transfer 20 nL of DMSO-solubilized compound (Cherrypick plates) to each 1536-well assay plate. Each compound was screened at five concentrations: 15 nM, 151 nM, 1.5 uM, 15.4 uM, 76.9 uM. Following compound transfer, plates were incubated in room temperature for 10 minutes. 1 uL of substrate solution containing fumaric acid (160 uM) was dispensed via BioRAPTR FRD to initiate the reaction. Plates were immediately transferred to a ViewLux microplate imager (PerkinElmer, Waltham, MA), and any resulting resorufin fluorescence was measured (exitation/emission, 525/598 nm) at 0 and 15 minutes. The exposure time is 1 second. Fluorescence from each well was normalized using enzyme-free and DMSO-treated control wells on each plate, and changes in fluorescence (delta RFU) were calculated using the difference in fluorescent signal for each well at 15 minutes versus 0 minutes.
On the % scale 0 is the no-effect control and ±100 the full control effect; potency means the concentration at half of the fitted maximal effect.

SMILES | activity change, negative = inhibition | Potency
CC(=O)O[C@@H]1CC2C(C)(C)C(=O)C=C[C@]2(C)C2CC[C@]3(C)C(=CC(=O)[C@@H]3c3ccoc3)[C@@]21C (stereo partly drawn) | 8.3% [at 53.3 µM] (inactive) | –
COC(=O)c1cc(NC(=O)c2cnc(SC)nc2-c2ccccc2)cc(C(=O)OC)c1 | -19.3% (inactive) | –
CCOc1ccc(/C=C(\C#N)c2nc3ccccc3c(=O)[nH]2)cc1OC | -13.3% (inactive) | –
CC(C)(OC1OC(CO)C(O)C(O)C1O)C1CCC(O)(CO)C2CC(O)C(C)(O)C2C1 (stereo not drawn) | 8.59% [at 53.3 µM] (inactive) | –
CCOc1cc(C(=O)NCCc2csc3nc(-c4ccc(C)cc4)nn23)cc(OCC)c1OCC | -0.27% (inactive) | –
COc1cc(Nc2nc3ccccc3nc2NS(=O)(=O)c2cccc(NC(=O)c3ccc(C)c(OC)c3)c2)cc(OC)c1 | -14.2% (inactive) | –
Cc1cn(CCN2CCN(c3ccccc3-c3cc(C#N)cc(C(=O)NCCCN4CCCC4)c3)CC2)c2ccccc12 | -5.7% (inactive) | –
COC(=O)C1=CO[C@@H](O[C@@H]2O[C@H](CO)[C@@H](O)[C@H](O)[C@H]2O)[C@H]2[C@@H]1C=C[C@]21C=C([C@H](C)OC(=O)/C=C/c2ccc(O[C@@H]3O[C@H](CO)[C@@H](O)[C@H](O)[C@H]3O)cc2)C(=O)O1 | 0.414% [at 20.6 µM] (inactive) | –
CCCOc1cccc(C(=O)Nc2cccc(NC(=O)c3ccc(C(C)(C)C)cc3)c2)c1 | -3.92% (inactive) | –
C/C1=C\CC(C)(C)/C=C/C/C(C(=O)O)=C/CC1 | -17.8% (inactive) | –
CC(=O)/C=C/C1(O)C(C)(C)CC(O)CC1(C)O (stereo not drawn) | 7.46% (inactive) | –
CC1C(=O)OCC2=CCN3CCC(OC(=O)C(C)(O)C1(C)O)C23 (stereo not drawn) | 7.92% [at 53.3 µM] (inactive) | –
Cn1c(=O)c2c(n3c4ccccc4nc13)NC(=O)CC2c1cccc(Cl)c1 (stereo not drawn) | -25.1% (inactive) | –
CC1(C)CCC2(C(=O)OC3OC(COC4OC(CO)C(O)C(O)C4O)C(O)C(O)C3O)CCC3(C)C(=CCC4C5(C)CCC(O)C(C)(C(=O)O)C5CCC43C)C2C1O (stereo not drawn) | -1.76% [at 20.6 µM] (inactive) | –
NC1CCC(Nc2cc(-c3cccc(NCc4cccc(F)c4)n3)c(Cl)cn2)CC1 (stereo not drawn) | 0.142% (inactive) | –
O=C(C1CCCN(S(=O)(=O)c2cccc3nonc23)C1)N1CCN(c2ccccc2F)CC1 (stereo not drawn) | -8.31% (inactive) | –
C[C@@H]1C/C=C/C=C\C=C\C=C\[C@H](O[C@@H]2O[C@H](C)[C@@H](O)[C@H](N)[C@@H]2O)C[C@@H]2O[C@](O)(C[C@@H](O)C[C@H]3O[C@@H]3/C=C/C(=O)O1)C[C@H](O)[C@H]2C(=O)O | -0.5% [at 20.6 µM] (inactive) | –
CC(C)CC(=O)O[C@@H]1O[C@H](CO)[C@@H](O[C@H]2O[C@H](C)[C@@H](N[C@H]3C=C(CO)[C@@H](O[C@H]4O[C@H](CO)[C@@H](O[C@H]5O[C@H](CO)[C@@H](O[C@H]6O[C@H](CO)[C@@H](O)[C@H](O)[C@H]6O)[C@H](O)[C@H]5O)[C@H](O)[C@H]4O)[C@H](O)[C@H]3O)[C@H](O)[C@H]2O)[C@H](O)[C@H]1O | 8.78% [at 20.6 µM] (inactive) | –
CC(=O)N1CCCc2cc(S(=O)(=O)N3CCC(C(=O)NCc4ccc(C)cc4)CC3)ccc21 | 2.25% (inactive) | –
O=C(O)CC1CCC(c2ccc(-c3ccc(Nc4ccc(C(F)(F)F)nc4)cn3)cc2)CC1 (stereo not drawn) | -2.5% (inactive) | –
CNc1ccc(-c2nc(-c3ccccc3C)no2)cc1[N+](=O)[O-] | 0.855% (inactive) | –
Cc1cc(C)c2sc(NC(=O)c3ccc(S(=O)(=O)N4CCCC4)cc3)nc2c1 | 3.95% (inactive) | –
C#C[C@]1(O)CC[C@H]2[C@@H]3CCC4=C/C(=N/O)CC[C@@H]4[C@H]3CC[C@@]21CC | 5.71% (inactive) | –
Cc1ccc(NC(=O)C2CCCN2S(=O)(=O)c2cccc3cccnc23)c(C)c1 (stereo not drawn) | -1.91% (inactive) | –
CCOc1ccc(CCNC(=O)CN(c2ccc(C)cc2)S(=O)(=O)N(C)C)cc1OCC | -7.19% (inactive) | –

SMILES | activity change, negative = inhibition | Potency
C/C=C/C=C/[C@@H]1O[C@](O)([C@H](CC)C(=O)NC/C=C/C=C(\C)[C@@H](OC)[C@@H](C)[C@@H]2O[C@H](/C=C/C=C/C=C(\C)C(=O)c3c(O)ccn(C)c3=O)[C@H](O)[C@@H]2O)[C@H](O)[C@H](O)C1(C)C | -9.63% [at 20.6 µM] (inactive) | –
CCC/C=C/C=C/C1CC(O)C2(O)C(=O)OCC12 (stereo not drawn) | 0.378% (inactive) | –
CCCCC1CCN(CCCN2C(=O)CCc3ccccc32)CC1 | -0.254% (inactive) | –
CC(=O)c1ccc(NC(=O)CCc2nc(-c3ccc(C)cc3)no2)cc1 | -9.62% (inactive) | –
COC(=O)C12C(=O)C(C)=C(O)C1(C)C(C)=CC1C3(CO)CCC(O)C(C)(C)C3CCC12C (stereo not drawn) | 2.3% [at 53.3 µM] (inactive) | –
Cc1ccc2nc(COc3cccc(NC(=O)c4ccccc4Cl)c3)cc(=O)n2c1 | -7.7% (inactive) | –
CCOc1cccc2c1N[C@@H](c1ccc(C(=O)O)cc1)[C@H]1CC=C[C@@H]21 | – | 28.2 µM (active)
CCOc1ccccc1N(C)C(=O)c1cc2c(s1)-c1ccccc1OC2 | -21.1% (inactive) | –
Cc1cc2nn(-c3ccc(Cl)cc3)nc2cc1NC(=O)C(C)C | -5.15% (inactive) | –
CC(CCC1(O)OC2CC3C4CC=C5C[C@@H](O[C@@H]6O[C@H](CO)[C@@H](O[C@@H]7O[C@@H](C)[C@H](O)[C@@H](O)[C@H]7O)[C@H](O)[C@H]6O[C@@H]6O[C@@H](C)[C@H](O)[C@@H](O)[C@H]6O)CC[C@]5(C)C4CC[C@]3(C)[C@@]2(O)[C@@H]1C)CO[C@@H]1O[C@H](CO)[C@@H](O)[C@H](O)[C@H]1O (stereo partly drawn) | 0.389% [at 20.6 µM] (inactive) | –
CC1(C)C(=O)N2c3ccccc3C(O)(CC(C(=O)O)n3cnc4ccccc4c3=O)C2N1O (stereo not drawn) | 4.36% [at 53.3 µM] (inactive) | –
CC(O)COc1ccccc1 (stereo not drawn) | -10.1% [at 53.3 µM] (inactive) | –
COc1cccc(C(=O)NCc2ccc3c(c2)CCN3C(=O)c2ccncc2)c1 | -7.2% (inactive) | –
CC(=O)O[C@@H]1c2c3c(cc(O)c2C(=O)O[C@@H]1C)O[C@@]1(C)[C@@H](O)C[C@H]2C(C)(C)C(=O)C=C[C@]2(C)[C@@H]1C3 | -6.54% [at 53.3 µM] (inactive) | –
CC(=O)/C=C/C1C(C)CC(O[C@@H]2O[C@H](CO)[C@@H](O)[C@H](O)[C@H]2O)CC1(C)C (stereo partly drawn) | -0.219% [at 53.3 µM] (inactive) | –
COc1ccc(NC(=O)c2ccc(-c3ccc(C(=N)N)cc3C)cc2)cc1N1CCN(C)CC1 | -13.4% (inactive) | –
CC/C(=C(/CC)c1ccc(O)c(CN(CC)CC)c1)c1ccc(O)c(CN(CC)CC)c1 | -1.42% (inactive) | –
Cc1nn(C(=O)c2c(F)cccc2F)c(C)c1S(=O)(=O)N1CCOCC1 | 3.28% (inactive) | –
C[C@H]1CC[C@@]2(OC1)O[C@H]1CC3C4CC[C@H]5C[C@@H](O)CC[C@]5(C)C4CC(=O)[C@]3(C)[C@H]1[C@@H]2C (stereo partly drawn) | -3.6% [at 53.3 µM] (inactive) | –
CN(Cc1ccccc1)C(=O)CCS(=O)(=O)c1cc(Br)cc2c1N(C(=O)C1CC1)CC2 | -0.325% (inactive) | –
C=C1CCC2C(C)(COC(C)=O)CCCC2(C)C1CCC(C)CC(=O)O (stereo not drawn) | -0.374% [at 53.3 µM] (inactive) | –
Cc1c(O)cc2c(c1O)COC1(O)CCCOC21 (stereo not drawn) | 5.93% (inactive) | –
CC(C)(C)OC(=O)N1CCC(c2c(C(=O)NCCc3ccsc3)cnn2-c2ccc(F)cc2F)CC1 | -7.51% (inactive) | –
CCOc1ccc(-n2nc3ccc(NC(=O)c4ccc(OC)c(Cl)c4)cc3n2)cc1 | -6.48% (inactive) | –
CC1(C)C[C@H]2C3=CCC4[C@@]5(C)CC[C@H](O[C@H]6O[C@H](C(=O)O)[C@@H](O)[C@H](O)[C@H]6O[C@H]6O[C@H](CO)[C@@H](O)[C@H](O)[C@H]6O[C@@H]6O[C@H](CO)[C@@H](O)[C@H](O)[C@H]6O)[C@](C)(CO)C5CC[C@@]4(C)[C@]3(C)CC[C@@]2(C)[C@H](O[C@@H]2OC[C@H](O)[C@H](OC3O[C@H](CO)[C@@H](O)[C@H](O)[C@H]3O)[C@H]2O)[C@@H]1O (stereo partly drawn) | 17.6% [at 13.5 µM] (inactive) | –

SMILES | activity change, negative = inhibition | Potency
CCOC(=O)c1[nH]c(C)c(CCC(=O)N2CCN(c3ccccc3)CC2)c1C | -6.53% (inactive) | –
CC1CCC2C(C)(C)C(O)CCC2(C)C12Cc1c(O)cc3c(c1O2)CN(C(CCC(N)=O)C(=O)O)C3=O (stereo not drawn) | -1.12% [at 53.3 µM] (inactive) | –
Cn1c(=O)[nH]c(=O)c2c1nc(NCCc1ccccc1)n2Cc1ccc(F)cc1 | -6.91% (inactive) | –
O=C(CSCc1cnn(-c2ccccc2)c1-n1cccc1)NCc1ccccc1Br | -11.3% (inactive) | –
CCOCCCNC(=O)c1cn(CC(C)C)c(=O)c2c1c1ccccc1n2C | -9.65% (inactive) | –
[N-]=[N+]=N[C@]1(CO)O[C@@H](n2ccc(N)nc2=O)[C@@H](O)[C@@H]1O | -0.769% (inactive) | –
COC(=O)N1CCC(n2ncc3c(N4CCOCC4)nc(-c4ccc(NC(=O)Nc5ccc(CO)cc5)cc4)nc32)CC1 | -11% (inactive) | –
CCOC(=O)CNc1nc2ccccc2n2c(C)nnc12 | -4.82% (inactive) | –
Cc1c(C2=CCN(C(=O)N(C)C(C)C)CC2)nnn1-c1cccnc1F | -2.43% (inactive) | –
CNC(=O)c1ccc(-c2nc(CN3CCc4ccccc43)c(C)o2)cc1 | -16.3% (inactive) | –
CC(O)/C=C/C1(O)C2(C)COC1(C)CC(O)C2 (stereo not drawn) | -5.68% (inactive) | –
Nc1nc2c(ncn2[C@@H]2O[C@@H]3COP(=O)(O)O[C@H]3[C@H]2O)c(=O)[nH]1 | -2.31% (inactive) | –
Cc1ccccc1C#Cc1ccc(CCC(=O)O)cc1 | -7.53% (inactive) | –
Cc1cc2ccccc2n1CCNC(=O)c1ccc(F)cc1 | -12.2% (inactive) | –
Cn1c(SCC(=O)N2CCC[C@H]2C(=O)Nc2ccccc2-c2ccccc2)nc2ccccc21 | 0.115% (inactive) | –
Cc1cc(C)c(NC(=O)c2cc3sc(Cl)cc3n2C)c(C)c1 | -0.541% (inactive) | –
COc1ccc(N2CCN(C(=O)c3c(C)oc4nc(C)nc(N5CCCC5)c34)CC2)cc1 | -7.16% (inactive) | –
CNc1nc(-c2ccc3c(N)n[nH]c3c2)cc(N2CC(C(=O)NC3CCCCC3)CCC2C)n1 (stereo not drawn) | 1.2% (inactive) | –
Cc1cc(C)c2oc(C(=O)Nc3ccc(S(=O)(=O)N(C)c4ccccc4)cc3)cc(=O)c2c1 | -17.4% (inactive) | –
COc1ccc(OC)c(CNC(=O)c2c3c(nc4ccccc24)C(=O)N(C2CCCCC2)C3)c1 | -6.19% (inactive) | –
Cc1cc(NC(=O)CSc2ncc(C(=O)Nc3ccc(Cl)cc3)c(=O)n2C)no1 | 6.78% (inactive) | –
O=C(Nc1ccc2nc(SCC(=O)N3CCCc4ccccc43)sc2c1)c1ccc(F)cc1 | -6.95% (inactive) | –
Cc1cc(NC(=O)CC(C)C)cc(-c2nc3ncccc3o2)c1O | -0.21% (inactive) | –
